Measurements from PubChem BioAssay AID1851 (National Center for Advancing Translational Sciences (NCATS), 2009).
About 5,800 (36%) of roughly 16,000 compounds were called active. Roughly 23% stayed inconclusive and do not appear here. Some of the results follow. Unmarked numbers belong to inactive results. Calls come from the whole dose curve; as a rule, active = well fitted curve in the direction sought with a large enough effect; inconclusive = small, poorly fitted or top-dose-only effect, or effect the other way; inactive = no such curve, though single readings can be large or run the other way.

target: Cytochrome P450 2C19 (Homo sapiens) (UniProt P33261); assay: Cytochrome panel assay with activity outcomes; settings: recombinant CYP, pro-luciferin dealkylation, luminescence, p450-cyp2c19; series mostly up to 57.1 µM; activity, negative = inhibition: at the top concentration
Sequence (P33261 whole entry, looked up): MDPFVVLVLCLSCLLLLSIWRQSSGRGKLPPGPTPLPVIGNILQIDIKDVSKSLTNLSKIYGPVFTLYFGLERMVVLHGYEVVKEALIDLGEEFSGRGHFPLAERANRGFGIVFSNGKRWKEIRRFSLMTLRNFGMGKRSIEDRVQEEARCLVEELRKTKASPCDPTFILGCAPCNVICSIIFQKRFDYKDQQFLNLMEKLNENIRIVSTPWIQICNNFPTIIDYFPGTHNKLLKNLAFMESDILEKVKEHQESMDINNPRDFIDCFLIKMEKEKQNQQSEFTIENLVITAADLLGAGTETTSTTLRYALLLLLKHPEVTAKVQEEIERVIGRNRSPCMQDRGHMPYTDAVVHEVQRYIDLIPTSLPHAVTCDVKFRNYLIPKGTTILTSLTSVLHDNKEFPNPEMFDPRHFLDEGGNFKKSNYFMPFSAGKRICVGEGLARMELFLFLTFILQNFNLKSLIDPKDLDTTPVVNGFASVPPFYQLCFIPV
% is set by controls: 0 for no effect and ±100 for the full control effect.

Structure (SMILES) | activity, negative = inhibition | AC50
CSc1nc(Sc2cccc(Cl)c2)c2ccccc2n1 |  | 6.31 µM (active)
Cc1ccc(C(=O)NNC(=O)CSc2nnc(-c3ccncc3)n2-c2ccc(C)cc2)cc1 |  | 5.62 µM (active)
COCC(=O)N1CCC[C@@]2(CCN(Cc3ccccc3OC)C2)C1 | 17.9% | 
CNc1cc(-c2ccccc2C(F)(F)F)ncn1 | -43.7% | 
COc1ccc(/C=C(\C#N)C(=O)NCC2CCCO2)cc1OC (centres undefined) | 3.24% | 
COc1ncc2nc(-c3cccs3)c(=O)n(Cc3ccc(F)cc3)c2n1 | -15.9% | 
O=C1c2ccccc2C(=O)N1CCCCN(C(=O)c1cccc([N+](=O)[O-])c1)c1ccc(Cl)cc1 |  | 3.16 µM (active)
Cc1ccccc1-c1cc(NCc2ccccc2)ncn1 |  | 3.16 µM (active)
CC1=C(C(=O)OCc2ccccc2)C(c2cccnc2)c2c(n(C)c(=O)n(C)c2=O)N1 (centres undefined) |  | 1 µM (active)
Cc1ccc(NC(=O)c2sccc2SCc2cccc(C(F)(F)F)c2)cc1 |  | 0.631 µM (active)
O=C1Nc2ccccc2Nc2ncccc21 | -12.3% | 
CCCCN1C(=O)C(NC(=O)C2CC2)(C(F)(F)F)C2=C1CC(C)(C)CC2=O (centres undefined) |  | 20 µM (active)
CCn1c(COc2ccccc2)nnc1SCC(=O)Nc1cc(OC)ccc1OC |  | 2.82 µM (active)
O=C(c1csnn1)N1CCC2(CC1)CN(c1ccccn1)C2 | -34% | 
COCCNc1nc(-c2ccc(N(C)C)cc2)nc2ccccc12 |  | 15.8 µM (active)
CCC(C(=O)N1CCOCC1)n1c(C(=O)OC)cc2occc21 (centres undefined) |  | 5.01 µM (active)
CCc1ccc(N(C(=O)c2ccoc2C)C(C(=O)NC2CCCC2)c2ccc(OC)cc2)cc1 (centres undefined) |  | 14.1 µM (active)
Cn1c(=O)c(-c2ccc(Cl)cc2)nc2cncnc21 | -17.1% | 
CSc1nc2nc3c(c(=O)n2[nH]1)CN(Cc1ccccc1)CC3 | -6.28% | 
O=c1c(-c2cc(F)cc(F)c2)nc2cncnc2n1C1CC1 | -28.2% | 
O=C1[C@@H]2[C@H]3[C@H](O)[C@H](O)C/C(=N/OCc4ccccc4)[C@H]3CC[C@H]2C(=O)N1c1ccc(F)cc1F | -4.38% [at 11.4 µM] | 
O=C(N/N=C\c1cccc(O)c1)c1ccncc1 | -1.11% [at 11.4 µM] | 
Cn1c(Oc2ccccc2)c(C=O)c2ccccc21 |  | 4.47 µM (active)
CC(=O)Nc1cccc(NC(=O)C2CCCN2C(=O)Nc2ccccc2C)c1 (centres undefined) | -15.2% | 

Structure (SMILES) | activity, negative = inhibition | AC50
CN(C)c1ncc2ncc(=O)n(Cc3ccc(F)cc3)c2n1 |  | 3.16 µM (active)
CNc1ccc(Br)cc(C(=O)/C=C/c2ccc3c(c2)OCO3)c1=O |  | 1.78 µM (active)
NC(=O)OCC(COC(N)=O)c1ccccc1 | -44.6% | 
Clc1ccc(CSc2nnc(-c3cccnc3)o2)cc1 |  | 3.55 µM (active)
CCn1c(SCC(=O)NC2CCCCC2)nnc1-c1cc2cccc(OC)c2o1 |  | 10 µM (active)
C=C(C)CN(CC#N)CC(=C)C | 27.9% [at 11.4 µM] | 
Cc1ccc(SCCNC(=O)c2ccc(C)c(S(=O)(=O)Nc3ccccc3C)c2)cc1 |  | 2.51 µM (active)
CCCCCC/C(C)=C1/SC(=S)NC1=O |  | 3.55 µM (active)
O=[N+]([O-])c1ccc2nc(-c3ccccc3)n(OCc3ccc(Cl)cc3)c2c1 |  | 1.58 µM (active)
CN1C(=O)/C(=N\OC(=O)c2cccc3ccccc23)c2ccccc21 |  | 8.91 µM (active)
CC(=O)Nc1ccc(S(=O)(=O)NC(CC(=O)NCCC2=CCCCC2)C(C)C)cc1 (centres undefined) |  | 10 µM (active)
COc1cc(C)c(Br)cc1S(=O)(=O)NCc1ccccc1 |  | 4.47 µM (active)
Cc1noc(C)c1-c1nc(NCCN2CCOCC2)c2ccccc2n1 |  | 7.94 µM (active)
Clc1ccc(N2CCCCCC2)nn1 | -6.14% | 
CCn1c2ccc(Cl)cc2c2nc3ccccc3nc21 |  | 14.1 µM (active)
O=C(NCCCCc1ccccc1)C1CC(c2ccccc2[N+](=O)[O-])=NO1 (centres undefined) |  | 7.08 µM (active)
CCn1c(=O)[nH]c2ccccc2c1=O | -2.61% | 
COC(=O)c1ccccc1NC(=O)CSc1nnc(C(CO)NC(=O)c2ccccc2Cl)n1C (centres undefined) | -8.18% | 
COc1ccc(/C=C(/C#N)C(=O)NC2CCCCC2)cc1Br | -19.4% | 
CC(=O)CC(=O)[C@@]1(O)CC[C@@H]2[C@@H]3C=C(C)C4=CC(=O)CC[C@@H]4[C@H]3CC[C@]21C |  | 5.01 µM (active)
CC(=O)NCCNc1nc(-c2ccccc2C)nc2ccccc12 | -22.4% | 
O=C1Nc2ccccc2C1=Nc1ccc(S(=O)(=O)Nc2nccs2)cc1 | 21.4% [at 11.4 µM] | 
CC1(C)Cc2c(C#N)c(SCc3ccccc3)nc(N3CCOCC3)c2CO1 |  | 8.91 µM (active)
CN1CCN(c2ncc3nc(-c4cccc(C#N)c4)c(=O)n(C)c3n2)CC1 | -41.4% | 

Structure (SMILES) | activity, negative = inhibition | AC50
CC(C)(CN)CN | 26.4% [at 11.4 µM] | 
CC(C)CC(=O)Nc1ccccc1-c1nnn(CC(=O)N2CCc3ccccc3C2)n1 |  | 14.1 µM (active)
Cc1onc(-c2ccccc2)c1C(=O)NCCc1c[nH]c2ccccc12 |  | 1.78 µM (active)
COCCn1nc2cc(C(=O)NCC34CC5CC(CC(C5)C3)C4)ccc2c1OC | -28.7% | 
O=C(NCCc1c[nH]c2ccccc12)[C@@H]1C[C@H]1[C@@H](NP(=O)(c1ccccc1)c1ccccc1)c1ccccc1 |  | 6.31 µM (active)
O=C(Nc1ccc(-c2cn3ccccc3n2)cc1)c1cc(Br)ccc1O | -1.2% [at 11.4 µM] | 
O=C(CCc1ccccc1)NNC(=O)c1ccco1 | -17.8% | 
CN(C)CCCN1c2ccc3ccccc3c2Sc2cccc(Cl)c21 |  | 5.01 µM (active)
COc1ccccc1N1CCN(c2nc(-c3ccccc3)cc(C(F)(F)F)n2)CC1 |  | 1 µM (active)
CC(C)c1ccccc1-n1c(SCC(=O)N2CCN(c3ccccc3)CC2)nnc1-c1cccnc1 |  | 11.2 µM (active)
COCCNc1ccnc(-c2ccccc2C(F)(F)F)n1 |  | 10 µM (active)
Nc1nccc(Nc2ccc(S(N)(=O)=O)cc2)n1 | -11.8% [at 11.4 µM] | 
O=C(NOC(=O)c1cc(Br)ccc1Cl)c1cccs1 | 22.5% | 
C=CCn1c(=O)c(C(=O)NCCN(CC)CC)c(O)c2ccccc21 | -15.7% | 
CCCc1cc(=O)[nH]c(SCc2cc(Cl)ccc2OC(F)F)n1 |  | 2.82 µM (active)
CCOC(=O)C(C)CC(C)C(=O)N1CCOCCN(C(=O)C(C)CC(C)C(=O)OCC)CCOCC1 (centres undefined) |  | 10 µM (active)
O=C1C2C3C=CC(C2C(=O)N1CN1CCOCC1)C1C2C(=O)N(CN4CCOCC4)C(=O)C2C31 (centres undefined) | 22.1% [at 11.4 µM] | 
Cc1nc2ccccc2nc1-c1ccc(N=[N+]([O-])c2ccc(-c3nc4ccccc4nc3C)cc2)cc1 | 64.3% [at 11.4 µM] | 
Cc1cccc(CN2CCN(CC(=O)O)C2=O)c1 | -2.07% | 
COc1ccccc1CNc1ncncc1-c1ccccc1Cl |  | 1.26 µM (active)
Cc1cnc(CNc2ncnc3ccc(-c4cccc(NS(C)(=O)=O)c4)cc23)cn1 | -33.4% | 
C#CCCCO/N=C1/C[C@@H](O)[C@@H](O)[C@@H]2[C@H]3C(=O)N(c4ccc(F)cc4F)C(=O)[C@@H]3CC[C@H]12 | 14.9% [at 11.4 µM] | 
CN(C)Cc1ccccc1-c1cc(N(C)Cc2ccco2)ncn1 | 37.8% | 
CC(C)C[C@H](NC(=O)[C@@H](O)[C@H](N)Cc1ccccc1)C(=O)O | -31.5% | 

Structure (SMILES) | activity, negative = inhibition | AC50
COc1cccc(-c2cncnc2NCc2cccc(C)c2)c1 |  | 0.794 µM (active)
Cc1ccc(C)c(NC(=O)Cn2c([N+](=O)[O-])cnc2C)c1 | -43.3% | 
COc1ccc(C[C@@H]2c3cc(OC)c(OC)cc3CC[N@+]2(C)CCC(=O)OCCCCCOC(=O)CC[N@@+]2(C)CCc3cc(OC)c(OC)cc3[C@H]2Cc2ccc(OC)c(OC)c2)cc1OC | -12.9% [at 25.6 µM] | 
Cc1cnc(CNc2nc(-c3cccnc3)nc3ccccc23)cn1 | -29.8% | 
CC1Cc2ccccc2N1C(=O)CSc1nnnn1C(C)C (centres undefined) |  | 4.47 µM (active)
O=C(Cc1ccc(-n2c(=O)[nH]c3ccccc3c2=O)cc1)N1CCN(c2cccc(Cl)c2)CC1 |  | 8.91 µM (active)
CCN1CCN(CCCNC(=O)C(NC(=O)C2CCC(C)CC2)C(C)C)CC1 (centres undefined) | 9.56% | 
COCCCNC(=O)C(=O)N/N=C/c1ccc(OCC(=O)Nc2cccc(Cl)c2C)c(OC)c1 |  | 31.6 µM (active)
NC(N)=NC(N)=Nc1c(F)c(F)c(F)c(F)c1F | -5.72% [at 11.4 µM] | 
NS(=O)(=O)c1ccc(N=Nc2cc3ccccc3c(C(=O)O)c2O)cc1 | -28.9% [at 11.4 µM] | 
CC(=O)N1CCC[C@@]2(CCN(c3ccncc3)C2)C1 | 5.7% | 
CN1CCc2c(c3c(n2C)CCN(C)[C@H]3c2ccccc2F)[C@@H]1c1ccccc1F | -14.2% | 
NCCCCCc1nnc(SCc2ccc(Cl)cc2Cl)o1 |  | 5.62 µM (active)
COc1ccc(OC)c(C2C(C(=O)Nc3nc4ccccc4s3)=C(C)NC3=C2C(=O)CCC3)c1 (centres undefined) |  | 0.891 µM (active)
CCCCCCCCC(=O)N/N=C/c1cccc(Br)c1 |  | 2 µM (active)
CN(C)Cc1ccccc1-c1nc(N2CCOCC2)c2ccccc2n1 | 30.7% | 
CC(=O)Nc1ccc(S(=O)(=O)N2CCN(c3nc(NC4CCCC4)c4ccccc4n3)CC2)cc1 |  | 7.08 µM (active)
O=C1CC(c2cccs2)c2cc3c(cc2N1)OCO3 (centres undefined) |  | 1.12 µM (active)
C/C(=N\NC(=O)COc1ccc([N+](=O)[O-])cc1)C(C)(C)C |  | inactive
O=C(NCCN1CCOCC1)c1ccc2ccccc2c1 |  | 7.94 µM (active)
COc1ccc(CNC(=O)C2CC(c3cccc([N+](=O)[O-])c3)=NO2)cc1 (centres undefined) |  | 10 µM (active)
CC(C(=O)NC1CCCC1)N(C(=O)c1ccc(-c2ccccc2)[nH]1)c1ccccc1F (centres undefined) |  | 3.98 µM (active)
